The record followed here is PubChem BioAssay (EPA / NIEHS).

Values joined by “and” are separate entries in the source; they are usually repeats but may differ in a detail not shown here. Equal entries are not always repeated. Active and inactive are the calls of the source. The calls were made as follows: active = hit-call score of the fitted dose curve at least 0.9, where 1 is the maximum; inactive = score below 0.9.

For assay [1], the target named is Transcription factor E2F1 (Homo sapiens) (UniProt Q01094). The experiment in a line: ATG_E2F_CIS: Attagene CIS-FACTORIAL HepG2 Assay for human E2F Transcription Factor 1 (AID 2282935). The note with it: HepG2 Attagene cis-reporter, E2F reporter RNA transcripts; actives raise or lower the signal. The method, boiled down: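 First, HepG2 cells were transfected with reporter transcription units. Next, they were dosed for 24 h. Then RNA was isolated, converted to cDNA, PCR-amplified, FAM-labeled, HpaI-digested and analyzed by capillary electrophoresis.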
Chain of Transcription factor E2F1 (Homo sapiens) (Q01094 whole entry, looked up): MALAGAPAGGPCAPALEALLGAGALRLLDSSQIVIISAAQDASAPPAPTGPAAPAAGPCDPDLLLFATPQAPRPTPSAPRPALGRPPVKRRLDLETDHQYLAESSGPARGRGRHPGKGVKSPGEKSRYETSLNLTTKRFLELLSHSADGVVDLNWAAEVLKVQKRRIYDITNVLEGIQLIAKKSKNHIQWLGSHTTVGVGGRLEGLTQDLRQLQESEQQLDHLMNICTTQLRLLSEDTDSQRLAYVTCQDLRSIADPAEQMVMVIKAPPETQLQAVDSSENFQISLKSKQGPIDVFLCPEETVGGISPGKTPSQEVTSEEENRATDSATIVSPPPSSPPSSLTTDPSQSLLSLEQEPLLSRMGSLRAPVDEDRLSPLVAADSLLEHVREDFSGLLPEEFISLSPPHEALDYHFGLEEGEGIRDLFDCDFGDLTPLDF

Assay [2] can be described thus: ATG_E_Box_CIS: Attagene CIS-FACTORIAL HepG2 Assay for human Enhancer Box (E-box) (AID 2282936). As to conditions: HepG2 E-box cis-reporter transcription, actives raise or lower the signal. The essentials:
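Endogenous transcription factor activity was sensed in human HepG2 liver cells through transfected cis-promoter reporter units. After 24 h of dosing, total RNA was reverse-transcribed and reporter cDNA resolved by capillary electrophoresis.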

Assay [3] is described as follows: ATG_M_61_CIS: Attagene CIS-FACTORIAL HepG2 Assay for M61 Transcription Factor (Internal Marker) (AID 2282937). The note with it: HepG2 Attagene CIS-FACTORIAL M61 internal marker reporter; actives raise or lower the signal. The method, boiled down:
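Readout is reporter mRNA by RT-PCR, fluorescent primer extension and capillary electrophoresis, with gain or loss fitted relative to DMSO. Transfected HepG2 cells carrying endogenous-TF-driven cis reporters were exposed to chemicals for 24 hours.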

Assay [4] is described as follows: ATG_EGR_CIS: Attagene CIS-FACTORIAL HepG2 Assay for human Early Growth Response 1 (EGR1) (AID 2282938). As to conditions: HepG2 Attagene CIS-FACTORIAL EGR reporter mRNA; actives raise or lower the signal. The essentials: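 After 24 h compound exposure, RNA from reporter-transfected HepG2 cells was reverse-transcribed, PCR-amplified, fluorescently labelled and resolved by capillary electrophoresis. EGR1 reporter transcript changes, up or down, were fitted against DMSO, reflecting endogenous transcription-factor activity.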

Assay [5] is described as follows: ATG_M_19_CIS: Attagene CIS-FACTORIAL HepG2 Assay for M19 Transcription Factor (Internal Marker) (AID 2282939). The note with it: HepG2 Attagene CIS-FACTORIAL M19 internal marker reporter; actives raise or lower the signal. The method, boiled down:
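Readout: fluorescent reporter-transcript fragments by capillary electrophoresis after RT-PCR. Human HepG2 liver cells carried transfected MRTU constructs reporting endogenous transcription-factor activity; exposure 24 h. Gain or loss of signal fitted relative to DMSO.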

The nature of assay [6]: ATG_ERE_CIS: Attagene CIS-FACTORIAL HepG2 Assay for Estrogen Response Element (ERE) (AID 2282940). The note with it: HepG2 ERE cis-reporter, Attagene RNA transcript; actives raise or lower the signal. The essentials: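 Readout: reporter mRNA induction by RT-PCR, FAM-labelled primer extension, HpaI digestion and capillary electrophoresis, 24 h after dosing transfected HepG2 cells. Endogenous transcription factors act on cis-element-regulated reporters. Gain or loss fitted against DMSO.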

The nature of assay [7]: ATG_Ets_CIS: Attagene CIS-FACTORIAL HepG2 Assay for human Erythroblast Transformation Specific (ETS) (AID 2282941). As to conditions: HepG2 ETS cis-reporter transcription, actives raise or lower the signal. The method, boiled down:
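Multiplexed reporter transcript profiling: HepG2, 24 h treatment, total RNA to cDNA, PCR, 6-FAM labelling, HpaI cut, capillary electrophoresis. Gain- or loss-of-signal fitted against DMSO.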

The target in assay [8] is Hepatocyte nuclear factor 3-beta (Homo sapiens) (UniProt Q9Y261). As to the kind of experiment: ATG_FoxA2_CIS: Attagene CIS-FACTORIAL HepG2 Assay for human Forkhead box A2 (FOXA2) (AID 2282942). The note with it: HepG2 cis-reporter transcription factor activity, 24 h; actives raise or lower the signal. The essentials:
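Endogenous transcription factor activity is captured via cis-element-driven reporter transcripts in transfected HepG2. Total RNA taken at 24 h post-dosing; labelled RT-PCR products resolved by capillary electrophoresis. Gain or loss fitted versus DMSO.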

Assay [9] is described as follows: ATG_FoxO_CIS: Attagene CIS-FACTORIAL HepG2 Assay for human Forkhead box O (FoxO) (AID 2282943). The note with it: HepG2 Attagene cis-reporter, FoxO element, mRNA; actives raise or lower the signal. The method, boiled down:
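HepG2 cells transiently transfected with cis-promoter-driven multiple reporter transcription units; 24 h after chemical dosing, reporter mRNA quantified by RT-PCR, fluorescent primer extension, HpaI digestion and capillary electrophoresis. Bidirectional fitting versus DMSO baseline.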

The nature of assay [10]: ATG_GATA_CIS: Attagene CIS-FACTORIAL HepG2 Assay for human GATA Binding Protein (AID 2282944). The note with it: HepG2 GATA cis-element reporter, Attagene multiplex mRNA; actives raise or lower the signal. The method, boiled down: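 Read-out: fluorescent reporter mRNA fragments resolved by capillary electrophoresis after RT-PCR. Human liver HepG2 cells carried transiently transfected cis-regulated reporter constructs; chemicals incubated 24 h; gain or loss of signal fitted relative to DMSO.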

Assay [11] is described as follows: ATG_GLI_CIS: Attagene CIS-FACTORIAL HepG2 Assay for human Zinc Finger Protein GLI1 (AID 2282945). The note with it: HepG2, Attagene cis-factorial reporter mRNA, GLI element; actives raise or lower the signal. The method, boiled down: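 HepG2 cells transiently transfected with cis-promoter multiplexed reporter units report endogenous transcription factor activity. After 24 h chemical exposure, reporter mRNA was quantified by RT-PCR, 6-FAM labelling, HpaI digestion and capillary electrophoresis, with bidirectional fitting against DMSO.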

The target in assay [12] is Bile acid receptor (Homo sapiens) (UniProt Q96RI1). As to the kind of experiment: ATG_IR1_CIS: Attagene CIS-FACTORIAL HepG2 Assay for human Nuclear Receptor Subfamily 1 Group H Member 4 (NR1H4), IR1 submotif (AID 2282946). The note with it: IR1 reporter transcription, actives raise or lower the signal. The method, boiled down: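 Readout: reporter transcript levels by RT-PCR with fluorescent capillary electrophoresis, from HepG2 cells transiently transfected with multiplexed cis-regulated reporters and dosed 24 h. Gain- or loss-of-signal fitted versus DMSO negative control.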
Chain of Bile acid receptor (Homo sapiens) (Q96RI1 whole entry, looked up): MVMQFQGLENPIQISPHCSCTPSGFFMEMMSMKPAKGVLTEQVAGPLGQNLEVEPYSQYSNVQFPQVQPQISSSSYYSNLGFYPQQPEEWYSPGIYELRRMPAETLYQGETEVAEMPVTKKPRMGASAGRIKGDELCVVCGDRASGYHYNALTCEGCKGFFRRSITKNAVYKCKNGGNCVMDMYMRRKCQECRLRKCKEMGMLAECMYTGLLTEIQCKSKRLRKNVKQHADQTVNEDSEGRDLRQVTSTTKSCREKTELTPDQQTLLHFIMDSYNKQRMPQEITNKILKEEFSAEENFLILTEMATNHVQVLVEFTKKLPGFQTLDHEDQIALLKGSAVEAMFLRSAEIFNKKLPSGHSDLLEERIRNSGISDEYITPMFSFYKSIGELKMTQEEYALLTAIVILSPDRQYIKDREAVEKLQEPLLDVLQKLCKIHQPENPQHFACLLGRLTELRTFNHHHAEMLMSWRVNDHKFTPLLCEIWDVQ

The nature of assay [13]: ATG_GRE_CIS: Attagene CIS-FACTORIAL HepG2 Assay for human Glucocorticoid Response Elements (GRE) (AID 2282947). As to conditions: HepG2 GRE cis-reporter, Attagene multiplex mRNA; actives raise or lower the signal. The essentials:
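Cells (HepG2) bearing transfected cis-promoter reporter transcription units were treated with chemical for 24 hours. Reporter mRNA was measured via RT-PCR with capillary electrophoresis, and activity was fitted in both directions relative to DMSO.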

Assay [14] in a line: ATG_ISRE_CIS: Attagene CIS-FACTORIAL HepG2 Assay for human Interferon Regulatory Factor 1 (IRF1) binding to an Interferon-Stimulated Response Element (ISRE) (AID 2282948). The note with it: HepG2 ISRE cis-reporter (Attagene), mRNA transcription readout; actives raise or lower the signal. The essentials:
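Signal reflects induction or loss of ISRE-linked reporter mRNA in transiently transfected HepG2 cells after a 24 h treatment, detected by fluorescent RT-PCR fragments on capillary electrophoresis and normalised to DMSO.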

Assay [15] in a line: ATG_M_32_CIS: Attagene CIS-FACTORIAL HepG2 Assay for M32 Transcription Factor (Internal Marker) (AID 2282949).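 Also: background control marker of the multiplexed CIS panel rather than a real target.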 As to conditions: HepG2 Attagene cis-factorial M32 reporter, mRNA; actives raise or lower the signal. The method, boiled down: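 HepG2 transfectants (cis-regulated reporter transcription units) dosed 24 h. Reporter mRNA by RT-PCR plus CE, analysed as gain or loss relative to DMSO.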

Assay [16] is described as follows: ATG_M_06_CIS: Attagene CIS-FACTORIAL HepG2 Assay for M06 Transcription Factor (Internal Marker) (AID 2282950). The note with it: HepG2 Attagene CIS-FACTORIAL M06 internal marker reporter; actives raise or lower the signal. The essentials:
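Terse: HepG2, transient MRTU transfection (FuGene 6), 24 h dosing; total RNA, oligo(dT) RT, PCR, FAM label, HpaI cut, capillary electrophoresis; bidirectional fit vs DMSO baseline; background-control endpoint.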

Assay [17] has as its target Hypoxia-inducible factor 1-alpha (Homo sapiens) (UniProt Q16665). The experiment in a line: ATG_HIF1a_CIS: Attagene CIS-FACTORIAL HepG2 Assay for human Hypoxia Inducible Factor 1 (HIF1A) (AID 2282951). The note with it: HepG2 Attagene cis-factorial HIF1a reporter transcription; actives raise or lower the signal. The essentials: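 Activity is fitted in both directions relative to DMSO. Reporter transcripts are read by RT-PCR, fluorescent primer extension and capillary electrophoresis after 24 h chemical treatment. The cells are HepG2 carrying transiently transfected cis-element-driven reporter units responding to endogenous factors.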

Assay [18] deals with Hepatocyte nuclear factor 6 (Homo sapiens) (UniProt Q9UBC0). The experiment in a line: ATG_HNF6_CIS: Attagene CIS-FACTORIAL HepG2 Assay for human Hepatocyte Nuclear Factor 6 (HNF6) (AID 2282952). The note with it: HepG2 Attagene cis-factorial HNF6 reporter transcription; actives raise or lower the signal. The method, boiled down: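 Activity values derive from bidirectional fitting against DMSO of reporter mRNA levels, measured by capillary electrophoresis of labelled RT-PCR products from HepG2 cells exposed 24 h.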
Chain of Hepatocyte nuclear factor 6 (Homo sapiens) (Q9UBC0 whole entry, looked up): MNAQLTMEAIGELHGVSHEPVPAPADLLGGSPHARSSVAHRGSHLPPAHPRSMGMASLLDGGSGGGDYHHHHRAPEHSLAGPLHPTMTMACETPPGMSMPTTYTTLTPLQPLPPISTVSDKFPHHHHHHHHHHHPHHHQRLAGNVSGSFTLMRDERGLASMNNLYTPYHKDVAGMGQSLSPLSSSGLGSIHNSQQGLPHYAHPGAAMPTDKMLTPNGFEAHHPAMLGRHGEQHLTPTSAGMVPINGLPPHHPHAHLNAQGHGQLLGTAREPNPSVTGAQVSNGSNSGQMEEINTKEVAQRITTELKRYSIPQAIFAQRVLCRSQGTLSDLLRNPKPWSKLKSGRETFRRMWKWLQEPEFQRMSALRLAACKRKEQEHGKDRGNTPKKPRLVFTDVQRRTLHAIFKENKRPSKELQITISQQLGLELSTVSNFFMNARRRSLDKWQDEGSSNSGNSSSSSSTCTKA

Assay [19] deals with Heat shock factor protein 1 (Homo sapiens) (UniProt Q00613). The experiment in a line: ATG_HSE_CIS: Attagene CIS-FACTORIAL HepG2 Assay for human Heat Shock Transcription Factor 1 (HSE) (AID 2282953). The note with it: HepG2 HSE cis-reporter, Attagene RNA transcription; actives raise or lower the signal. The method, boiled down:
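Read-out: fluorescence of reporter-specific RT-PCR fragments separated by capillary electrophoresis. HepG2 carrying transfected cis-element reporter units; 24 h dosing; activity fitted in both directions relative to DMSO baseline.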

The nature of assay [20]: ATG_MRE_CIS: Attagene CIS-FACTORIAL HepG2 Assay for human Metal Responsive Element (MRE) (AID 2282954). As to conditions: HepG2 MRE cis-reporter transcription, Attagene multiplex; actives raise or lower the signal. The method, boiled down: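 Cells were transfected with cis-promoter reporter transcription units, then dosed for 24 h. RNA was reverse-transcribed, amplified, fluorescently labelled and resolved by capillary electrophoresis, and activity was fitted in both directions relative to DMSO.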

Chain of Hypoxia-inducible factor 1-alpha (Homo sapiens) (Q16665 whole entry, looked up): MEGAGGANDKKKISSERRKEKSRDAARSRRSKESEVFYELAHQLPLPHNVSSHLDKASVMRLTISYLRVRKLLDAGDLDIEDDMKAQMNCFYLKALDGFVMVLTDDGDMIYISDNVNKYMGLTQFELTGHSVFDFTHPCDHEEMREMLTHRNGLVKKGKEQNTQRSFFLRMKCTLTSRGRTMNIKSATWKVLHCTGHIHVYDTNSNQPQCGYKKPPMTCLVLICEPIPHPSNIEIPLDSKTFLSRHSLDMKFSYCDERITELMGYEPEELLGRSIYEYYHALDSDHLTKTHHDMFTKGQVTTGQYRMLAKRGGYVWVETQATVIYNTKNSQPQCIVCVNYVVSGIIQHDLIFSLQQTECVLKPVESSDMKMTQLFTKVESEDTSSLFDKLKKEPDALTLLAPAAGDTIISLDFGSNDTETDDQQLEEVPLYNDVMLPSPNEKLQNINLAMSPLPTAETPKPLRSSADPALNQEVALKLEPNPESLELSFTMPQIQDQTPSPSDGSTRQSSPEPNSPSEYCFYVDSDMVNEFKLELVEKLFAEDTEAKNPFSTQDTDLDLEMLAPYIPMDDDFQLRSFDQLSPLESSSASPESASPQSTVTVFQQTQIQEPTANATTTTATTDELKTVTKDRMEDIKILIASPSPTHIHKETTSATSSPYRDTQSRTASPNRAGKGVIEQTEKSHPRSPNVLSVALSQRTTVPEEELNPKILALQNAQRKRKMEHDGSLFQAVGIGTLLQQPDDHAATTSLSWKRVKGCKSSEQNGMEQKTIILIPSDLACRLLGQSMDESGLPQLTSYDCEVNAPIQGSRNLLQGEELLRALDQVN
Chain of Heat shock factor protein 1 (Homo sapiens) (Q00613 whole entry, looked up, the tested form may be a part): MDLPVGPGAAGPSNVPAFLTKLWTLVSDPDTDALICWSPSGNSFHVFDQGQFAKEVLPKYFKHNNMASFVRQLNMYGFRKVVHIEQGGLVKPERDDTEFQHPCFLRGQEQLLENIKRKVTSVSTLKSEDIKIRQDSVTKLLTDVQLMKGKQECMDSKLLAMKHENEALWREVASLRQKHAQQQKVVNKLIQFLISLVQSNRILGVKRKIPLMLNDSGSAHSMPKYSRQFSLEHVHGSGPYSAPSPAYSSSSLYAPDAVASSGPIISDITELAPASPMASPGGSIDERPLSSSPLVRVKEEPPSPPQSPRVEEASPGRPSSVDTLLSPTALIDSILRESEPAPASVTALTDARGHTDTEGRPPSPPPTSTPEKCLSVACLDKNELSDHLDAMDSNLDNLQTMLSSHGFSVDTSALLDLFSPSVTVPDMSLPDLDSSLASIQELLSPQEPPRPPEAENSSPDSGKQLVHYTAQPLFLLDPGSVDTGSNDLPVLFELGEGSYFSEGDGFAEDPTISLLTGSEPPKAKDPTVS
Chain of Hepatocyte nuclear factor 3-beta (Homo sapiens) (Q9Y261 whole entry, looked up): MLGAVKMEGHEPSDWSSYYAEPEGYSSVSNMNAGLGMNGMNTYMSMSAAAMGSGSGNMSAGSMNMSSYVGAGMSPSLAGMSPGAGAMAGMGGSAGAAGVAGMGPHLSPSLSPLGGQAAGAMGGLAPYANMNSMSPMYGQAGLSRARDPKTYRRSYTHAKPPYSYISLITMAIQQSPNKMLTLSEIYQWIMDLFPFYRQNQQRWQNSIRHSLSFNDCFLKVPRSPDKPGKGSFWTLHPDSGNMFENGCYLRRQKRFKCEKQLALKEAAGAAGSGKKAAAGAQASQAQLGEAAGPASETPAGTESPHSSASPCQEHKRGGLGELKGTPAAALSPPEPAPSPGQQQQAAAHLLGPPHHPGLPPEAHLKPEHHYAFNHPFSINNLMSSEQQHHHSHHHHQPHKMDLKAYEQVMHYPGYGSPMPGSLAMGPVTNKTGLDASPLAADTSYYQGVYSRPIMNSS

In the case of `O=NN1CCCC1`, the compound was classed as inactive in assay [1], in assay [2], in assay [3], in [4], in assay [5] and in [6]. Besides, the compound was classed as inactive in assay [7], in assay [8], in assay [9], in [10], in [11] and in [12]. Also, the compound was called inactive in [13], in assay [14], in assay [15], in [16], in assay [17] and in assay [18]. Also, the result in assay [19] and in [20] was inactive.

For `COC(=O)C(F)(F)C(F)(F)OC(F)(C(F)(F)F)C(F)(F)OC(F)=C(F)F` (stereo not drawn), the compound was called inactive in assay [1], in assay [2], in [3], in assay [4], in assay [5] and in assay [7]. In addition, the outcome in [8], in [9], in assay [10], in assay [11], in [12] and in assay [13] was inactive. In addition, the result in [14], in assay [16], in assay [17], in assay [18], in [19] and in assay [20] was inactive. The AC50 (commonly the midpoint of the concentration-response curve, whichever way the signal moves) in [6] was 303 nM (active) and 563 nM (active) and 514 nM (active).

Turning to `CCCCC(CC)COC(=O)c1c(Br)c(Br)c(Br)c(Br)c1C(=O)OCC(CC)CCCC` (stereo not drawn), the result in assay [1], in [2], in assay [3], in [4], in assay [5] and in assay [6] was inactive. Also, the compound was called inactive in assay [7], in assay [8], in [9], in [10], in assay [11] and in assay [12]. Besides, the compound was called inactive in [13], in assay [14], in assay [15], in assay [16], in assay [17] and in assay [18]. Moreover, the call in assay [20] was inactive.
